Measurements from PubChem BioAssay (NCATS).
Records with an inconclusive call do not appear. A number with no mark means an inactive call. The call rests on the fitted dose curve; in most records, active means well fitted curve in either direction with a large enough effect (not every such curve was filed as active); inconclusive means small, poorly fitted or top-dose-only effect, or another doubt; inactive means flat fitted curve, though single readings scatter.

Assay: Stat Signaling Pathway (AID 446);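 further: ME-180 cervical cancer cells given 40 pM IL-6 alongside compound; SIE-controlled beta-lactamase reporter measured as 460/530 nm FRET emission ratio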
Details: ME-180 SIE beta-lactamase reporter, IL-6 stimulated, 5 h; at 38 µM (top of the series)
Outline: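 ME-180 cells carrying a SIE-driven beta-lactamase reporter are stimulated with 40 pM IL-6 for 5 h at 37C in the presence of compound. The 460/530 nm FRET substrate ratio is read after 2.5 h at RT. Data are normalised to 300 pM IL-6 and to 125 nM JAK inhibitor controls.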
On the % scale 0 is the no-effect control and ±100 the full control effect.

Structure (SMILES) | activity, negative = inhibition
CC(C)COC(=O)OCN1C(=O)CN(CCN2CC(=O)N(COC(=O)OCC(C)C)C(=O)C2)CC1=O | -1.3%
O=C1CCC(c2ccc(-n3ccnc3)cc2)=NN1 | 9.57%
C[C@@H]1C(=O)NC2=Nc3cccc(Cl)c3CN21 | -15.9%
CN1CCC[C@@H]1c1cccnc1 | -4.46%
Nc1cc(Cl)c(NC2=NCCN2)c(Cl)c1 | -3.42%
